{"source": "the supplement of paper PMC6555819", "data": [{"tested_on": "RARg homodimer (NR concentration 270 nM)", "experiment": "PBM binding z-score (relative to random genomic background probes); higher = stronger binding; sequences stand for … in GC…GCGATTGACAGCGTAGAATGAAGG", "summary_of_the_method": "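On custom Agilent 4×180K arrays, double-stranded probes with 34-nt variable regions carried direct-repeat seeds, single-nucleotide variants, half-site ablations or random human genomic background. Ligand-free nuclear receptor dimers were applied for 1 h, and binding was read with antibodies against each partner (one per run). Binding z-scores come from regression-normalized fluorescence, with the random background probes as reference.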", "values": [{"sequence": "TCTCGGAGGACACGAAAGGTCAGATCTCGACATC", "PBM binding z-score": 4.87}, {"sequence": "CCTCGGAGGACAGAGGGTCAGAGCTGTCCGCTTT", "PBM binding z-score": 2.4}, {"sequence": "ATCTCTAGGTAAGACTCAGTTTAGTGAAGAACGC", "PBM binding z-score": 0.235}, {"sequence": "ATCGAAAGGTCGAAGGTGAGTATCCCCACCCGAA", "PBM binding z-score": 3.71}, {"sequence": "AATACAGGGGCATCGTAGGCCAGAGTACGCACAG", "PBM binding z-score": 1.23}, {"sequence": "CGTCCAAGGTCAAGTTCAGTGAAAGAGACTCGAA", "PBM binding z-score": 7.17}, {"sequence": "CGTCCAAGGCCAGCAGGTCAGTGAAAGCGACGTG", "PBM binding z-score": 2}, {"sequence": "GATACAGGGTCAAGGCTAGAGTACGCGTATTGAT", "PBM binding z-score": 5.01}, {"sequence": "TGTCTAAGTTCAAAGGTAACGTAAGTATCCACAC", "PBM binding z-score": 3.63}, {"sequence": "TCAGACAGGTGAATGTAACTCAGGTACGCAGTCG", "PBM binding z-score": 0.476}, {"sequence": "TGAATGAGGGTATAAGATCAGGGAACGTTGCAAA", "PBM binding z-score": 0.546}, {"sequence": "CCTATCAGTTGACCATAAGGGCAACCGAAGCTCG", "PBM binding z-score": 1.03}, {"sequence": "CCTTACGGGTCACTGACACGTTATAGCATTTGGA", "PBM binding z-score": 4.47}, {"sequence": "CCAGACAGGTGAGAAGATAACTCAGCCTCGATTA", "PBM binding z-score": 0.586}, {"sequence": "CAAACTAGGTCACCAAAGGTCAAAGTCGAATGAC", "PBM binding z-score": 8.54}, {"sequence": "CAGCCTAGGTCAGGGCCGGTATAGGAGGAACGTT", "PBM binding z-score": 3.86}, {"sequence": "AGAATGAGGTTATACGTAGATCAGGCAAGAAAGT", "PBM binding z-score": 1.11}, {"sequence": "GCAGACAGGTGAAACGCATGTAACTCAGGGTGGC", "PBM binding z-score": 0.151}, {"sequence": "TCTATTAGTTGATTAGGGCACCCGAAACAGCGGA", "PBM binding z-score": 0.797}, {"sequence": "AGTCAACGTTCATCTAGGTAACGTAAGATATGCT", "PBM binding z-score": 0.744}, {"sequence": "GCTTGAAGATCAAGGTTAAGAAAGACTAAGCTAA", "PBM binding z-score": 0.181}, {"sequence": "AGAATGACGTTATTAAGATCAGGGAATTGCGGTC", "PBM binding z-score": 0.0594}, {"sequence": "TAGCCTAGGTCATGCGGTCCAGTATAGTGTCGGC", "PBM binding z-score": 4.51}, {"sequence": "CAAACTAGGTCACTGGAAGGTCAAAGTCCGCATG", "PBM binding z-score": 6.65}, {"sequence": "TCTCGGAGGACACGAAAGGTCAGAGCCCGACATC", "PBM binding z-score": 5.5}, {"sequence": "CCTTACGGGTCAAGGTTCTAGCACGGGTGGTACG", "PBM binding z-score": 4.47}, {"sequence": "ACCGACAGGTGAGTGAAGGTAACTCAGCTGGACG", "PBM binding z-score": 0.407}, {"sequence": "TCTATTACTTGATTAGGGCAACCGAAACAGCGGA", "PBM binding z-score": 0.616}, {"sequence": "CCTGCTAGGTCAATGGTCAGCAAAAGCAGCTCGC", "PBM binding z-score": 4.83}, {"sequence": "CCTATTAGTTGACCATAAGGGGAACCGAAGCTCG", "PBM binding z-score": 0.565}, {"sequence": "ACTAGTTGGTCAGCTGAAGTCACACACAATTCGG", "PBM binding z-score": 0.796}, {"sequence": "TCTTGTAGATCAATAGAGGTTCAGAAAGTGCGCT", "PBM binding z-score": 0.116}, {"sequence": "CTGCCTAGGTCAGGGCCAGTATAGGAGGAACGTT", "PBM binding z-score": 3.61}, {"sequence": "ACTCGGAGGACAAAGGTCAGAGCCACGCCAGTGA", "PBM binding z-score": 5.6}, {"sequence": "CGAACGAGGGCGTGAGTTGATAGCAAATGCCGAT", "PBM binding z-score": -0.0612}, {"sequence": "GGTACAGGGTCAGCTAGAGGCCAGAGTATGGAAA", "PBM binding z-score": 4.84}, {"sequence": "TCTATTAGTTGAAGGGCTACCGACGAGTCCGTTT", "PBM binding z-score": 0.0781}, {"sequence": "AGAATGAGCTTATTAAGATCAGGGAATTGCGGTC", "PBM binding z-score": -0.0554}, {"sequence": "ACAGACAGGTGATGAAGGTGACTCAGGCTATCAT", "PBM binding z-score": 0.55}, {"sequence": "ATCTCTAGGTAAAGTTCAGTGAGAGATCGATAGA", "PBM binding z-score": 2.47}]}]}
